# Read-outs that look alike come from different tables or passages of the source.
# Legend:
# Settings in all cases: read-out: apparent Kd, n = 1
# NUAK2 = system: NUAK2
# PAK6 = system: PAK6
# RET = system: RET
# [1] = compound concentrations:100 nM and 1000 nM (sheet 'Lestaurtinib' of Supplementary Table 1),run:Lestaurtinib_03252_R1,Plate:MR032
# [2] = compound concentrations:100 nM and 1000 nM (sheet 'Lestaurtinib' of Supplementary Table 1),run:Lestaurtinib_03260_R2,Plate:MR033
# [3] = compound concentrations:100 nM and 1000 nM (sheet 'Lestaurtinib' of Supplementary Table 1),run:Lestaurtinib_02339_R2,Plate:MR001
# [4] = compound concentrations:100 nM and 1000 nM (sheet 'Lestaurtinib' of Supplementary Table 1),run:Lestaurtinib_02364_R3,Plate:MR002
# [5] = compound concentrations:100 nM and 1000 nM (sheet 'Lestaurtinib' of Supplementary Table 1),run:Lestaurtinib_02367_R3,Plate:MR003
# [6] = compound concentrations:100 nM and 1000 nM (sheet 'Lestaurtinib' of Supplementary Table 1),run:Lestaurtinib_02381_R3,Plate:MR004
# [7] = compound concentrations:100 nM and 1000 nM (sheet 'Lestaurtinib' of Supplementary Table 1),run:Lestaurtinib_02422_R3,Plate:MR006
# [8] = compound concentrations:100 nM and 1000 nM (sheet 'Lestaurtinib' of Supplementary Table 1),run:Lestaurtinib_02437_R1,Plate:MR007
substance,measurement,setting,value
Lestaurtinib,potency estimated from few doses,"NUAK2; compound concentrations:100 nM and 1000 nM (sheet 'Lestaurtinib' of Supplementary Table 1),run:Lestaurtinib_03172_R1,Plate:MR031",98.7 nM
same,potency estimated from few doses,NUAK2; [1],45.5 nM
same,potency estimated from few doses,"NUAK2; compound concentrations:100 nM and 1000 nM (sheet 'Lestaurtinib' of Supplementary Table 1),run:Lestaurtinib_03252_R2,Plate:MR032",831 nM
same,potency estimated from few doses,NUAK2; [2],387 nM
same,potency estimated from few doses,PAK6; [3],151 nM
same,potency estimated from few doses,"PAK6; compound concentrations:100 nM and 1000 nM (sheet 'Lestaurtinib' of Supplementary Table 1),run:Lestaurtinib_02364_R2,Plate:MR002",137 nM
same,potency estimated from few doses,PAK6; [4],91000 nM
same,potency estimated from few doses,PAK6; [5],89.2 nM
same,potency estimated from few doses,"PAK6; compound concentrations:100 nM and 1000 nM (sheet 'Lestaurtinib' of Supplementary Table 1),run:Lestaurtinib_02381_R1,Plate:MR004",771 nM
same,potency estimated from few doses,PAK6; [6],136 nM
same,potency estimated from few doses,"PAK6; compound concentrations:100 nM and 1000 nM (sheet 'Lestaurtinib' of Supplementary Table 1),run:Lestaurtinib_02407_R1,Plate:MR005",1800 nM
same,potency estimated from few doses,"PAK6; compound concentrations:100 nM and 1000 nM (sheet 'Lestaurtinib' of Supplementary Table 1),run:Lestaurtinib_02407_R2,Plate:MR005",521 nM
same,potency estimated from few doses,"PAK6; compound concentrations:100 nM and 1000 nM (sheet 'Lestaurtinib' of Supplementary Table 1),run:Lestaurtinib_02407_R3,Plate:MR005",1490 nM
same,potency estimated from few doses,PAK6; [7],1350 nM
same,potency estimated from few doses,PAK6; [8],42.8 nM
same,potency estimated from few doses,"PAK6; compound concentrations:100 nM and 1000 nM (sheet 'Lestaurtinib' of Supplementary Table 1),run:Lestaurtinib_02437_R2,Plate:MR007",638 nM
same,potency estimated from few doses,"PAK6; compound concentrations:100 nM and 1000 nM (sheet 'Lestaurtinib' of Supplementary Table 1),run:Lestaurtinib_02437_R3,Plate:MR007",165 nM
same,potency estimated from few doses,"PAK6; compound concentrations:100 nM and 1000 nM (sheet 'Lestaurtinib' of Supplementary Table 1),run:Lestaurtinib_02438_R2,Plate:MR008",113 nM
same,potency estimated from few doses,"PAK6; compound concentrations:100 nM and 1000 nM (sheet 'Lestaurtinib' of Supplementary Table 1),run:Lestaurtinib_02443_R1,Plate:MR009",830 nM
same,potency estimated from few doses,"PAK6; compound concentrations:100 nM and 1000 nM (sheet 'Lestaurtinib' of Supplementary Table 1),run:Lestaurtinib_02443_R2,Plate:MR009",1300 nM
same,potency estimated from few doses,"PAK6; compound concentrations:100 nM and 1000 nM (sheet 'Lestaurtinib' of Supplementary Table 1),run:Lestaurtinib_02443_R3,Plate:MR009",169 nM
same,potency estimated from few doses,"PAK6; compound concentrations:100 nM and 1000 nM (sheet 'Lestaurtinib' of Supplementary Table 1),run:Lestaurtinib_02473_R3,Plate:MR010",121 nM
same,potency estimated from few doses,"PAK6; compound concentrations:100 nM and 1000 nM (sheet 'Lestaurtinib' of Supplementary Table 1),run:Lestaurtinib_02482_R2,Plate:MR011",852 nM
same,potency estimated from few doses,"PAK6; compound concentrations:100 nM and 1000 nM (sheet 'Lestaurtinib' of Supplementary Table 1),run:Lestaurtinib_02482_R3,Plate:MR011",797 nM
same,potency estimated from few doses,"PAK6; compound concentrations:100 nM and 1000 nM (sheet 'Lestaurtinib' of Supplementary Table 1),run:Lestaurtinib_02487_R1,Plate:MR012",1690 nM
same,potency estimated from few doses,"PAK6; compound concentrations:100 nM and 1000 nM (sheet 'Lestaurtinib' of Supplementary Table 1),run:Lestaurtinib_02487_R3,Plate:MR012",100 nM
same,potency estimated from few doses,"PAK6; compound concentrations:100 nM and 1000 nM (sheet 'Lestaurtinib' of Supplementary Table 1),run:Lestaurtinib_02496_R2,Plate:MR013",1370 nM
same,potency estimated from few doses,"PAK6; compound concentrations:100 nM and 1000 nM (sheet 'Lestaurtinib' of Supplementary Table 1),run:Lestaurtinib_02496_R3,Plate:MR013",1590 nM
same,potency estimated from few doses,"PAK6; compound concentrations:100 nM and 1000 nM (sheet 'Lestaurtinib' of Supplementary Table 1),run:Lestaurtinib_02566_R1,Plate:MR014",49.6 nM
same,potency estimated from few doses,"PAK6; compound concentrations:100 nM and 1000 nM (sheet 'Lestaurtinib' of Supplementary Table 1),run:Lestaurtinib_02566_R3,Plate:MR014",35.1 nM
same,potency estimated from few doses,"PAK6; compound concentrations:100 nM and 1000 nM (sheet 'Lestaurtinib' of Supplementary Table 1),run:Lestaurtinib_02572_R3,Plate:MR015",1350 nM
same,potency estimated from few doses,"PAK6; compound concentrations:100 nM and 1000 nM (sheet 'Lestaurtinib' of Supplementary Table 1),run:Lestaurtinib_02577_R1,Plate:MR016",1350 nM
same,potency estimated from few doses,"PAK6; compound concentrations:100 nM and 1000 nM (sheet 'Lestaurtinib' of Supplementary Table 1),run:Lestaurtinib_02584_R1,Plate:MR017",953 nM
same,potency estimated from few doses,"PAK6; compound concentrations:100 nM and 1000 nM (sheet 'Lestaurtinib' of Supplementary Table 1),run:Lestaurtinib_02584_R3,Plate:MR017",896 nM
same,potency estimated from few doses,"PAK6; compound concentrations:100 nM and 1000 nM (sheet 'Lestaurtinib' of Supplementary Table 1),run:Lestaurtinib_02601_R2,Plate:MR018",846 nM
same,potency estimated from few doses,"PAK6; compound concentrations:100 nM and 1000 nM (sheet 'Lestaurtinib' of Supplementary Table 1),run:Lestaurtinib_02601_R3,Plate:MR018",974 nM
same,potency estimated from few doses,"PAK6; compound concentrations:100 nM and 1000 nM (sheet 'Lestaurtinib' of Supplementary Table 1),run:Lestaurtinib_02606_R1,Plate:MR019",1440 nM
same,potency estimated from few doses,"PAK6; compound concentrations:100 nM and 1000 nM (sheet 'Lestaurtinib' of Supplementary Table 1),run:Lestaurtinib_02606_R2,Plate:MR019",722 nM
same,potency estimated from few doses,"PAK6; compound concentrations:100 nM and 1000 nM (sheet 'Lestaurtinib' of Supplementary Table 1),run:Lestaurtinib_02624_R1,Plate:MR020",730 nM
same,potency estimated from few doses,"PAK6; compound concentrations:100 nM and 1000 nM (sheet 'Lestaurtinib' of Supplementary Table 1),run:Lestaurtinib_02624_R2,Plate:MR020",686 nM
same,potency estimated from few doses,"PAK6; compound concentrations:100 nM and 1000 nM (sheet 'Lestaurtinib' of Supplementary Table 1),run:Lestaurtinib_02624_R3,Plate:MR020",783 nM
same,potency estimated from few doses,"PAK6; compound concentrations:100 nM and 1000 nM (sheet 'Lestaurtinib' of Supplementary Table 1),run:Lestaurtinib_02748_R1,Plate:MR024",896 nM
same,potency estimated from few doses,"PAK6; compound concentrations:100 nM and 1000 nM (sheet 'Lestaurtinib' of Supplementary Table 1),run:Lestaurtinib_02752_R1,Plate:MR025",793 nM
same,potency estimated from few doses,"PAK6; compound concentrations:100 nM and 1000 nM (sheet 'Lestaurtinib' of Supplementary Table 1),run:Lestaurtinib_02752_R2,Plate:MR025",782 nM
same,potency estimated from few doses,"PAK6; compound concentrations:100 nM and 1000 nM (sheet 'Lestaurtinib' of Supplementary Table 1),run:Lestaurtinib_02752_R3,Plate:MR025",799 nM
same,potency estimated from few doses,"PAK6; compound concentrations:100 nM and 1000 nM (sheet 'Lestaurtinib' of Supplementary Table 1),run:Lestaurtinib_02765_R2,Plate:MR026",766 nM
same,potency estimated from few doses,"PAK6; compound concentrations:100 nM and 1000 nM (sheet 'Lestaurtinib' of Supplementary Table 1),run:Lestaurtinib_02766_R1,Plate:MR027",519 nM
same,potency estimated from few doses,"PAK6; compound concentrations:100 nM and 1000 nM (sheet 'Lestaurtinib' of Supplementary Table 1),run:Lestaurtinib_02766_R2,Plate:MR027",66 nM
same,potency estimated from few doses,"PAK6; compound concentrations:100 nM and 1000 nM (sheet 'Lestaurtinib' of Supplementary Table 1),run:Lestaurtinib_02766_R3,Plate:MR027",696 nM
same,potency estimated from few doses,"PAK6; compound concentrations:100 nM and 1000 nM (sheet 'Lestaurtinib' of Supplementary Table 1),run:Lestaurtinib_02768_R1,Plate:MR028",996 nM
same,potency estimated from few doses,"PAK6; compound concentrations:100 nM and 1000 nM (sheet 'Lestaurtinib' of Supplementary Table 1),run:Lestaurtinib_02795_R1,Plate:MR022",648 nM
same,potency estimated from few doses,"PAK6; compound concentrations:100 nM and 1000 nM (sheet 'Lestaurtinib' of Supplementary Table 1),run:Lestaurtinib_02795_R2,Plate:MR022",528 nM
same,potency estimated from few doses,"PAK6; compound concentrations:100 nM and 1000 nM (sheet 'Lestaurtinib' of Supplementary Table 1),run:Lestaurtinib_02795_R3,Plate:MR022",1440 nM
same,potency estimated from few doses,"PAK6; compound concentrations:100 nM and 1000 nM (sheet 'Lestaurtinib' of Supplementary Table 1),run:Lestaurtinib_02802_R1,Plate:MR029",604 nM
same,potency estimated from few doses,"PAK6; compound concentrations:100 nM and 1000 nM (sheet 'Lestaurtinib' of Supplementary Table 1),run:Lestaurtinib_02802_R3,Plate:MR029",85.9 nM
same,potency estimated from few doses,"PAK6; compound concentrations:100 nM and 1000 nM (sheet 'Lestaurtinib' of Supplementary Table 1),run:Lestaurtinib_02896_R1,Plate:MR030",541 nM
same,potency estimated from few doses,"PAK6; compound concentrations:100 nM and 1000 nM (sheet 'Lestaurtinib' of Supplementary Table 1),run:Lestaurtinib_02896_R2,Plate:MR030",1310 nM
same,potency estimated from few doses,"PAK6; compound concentrations:100 nM and 1000 nM (sheet 'Lestaurtinib' of Supplementary Table 1),run:Lestaurtinib_02896_R3,Plate:MR030",785 nM
same,potency estimated from few doses,"PAK6; compound concentrations:100 nM and 1000 nM (sheet 'Lestaurtinib' of Supplementary Table 1),run:Lestaurtinib_03172_R2,Plate:MR031",581 nM
same,potency estimated from few doses,PAK6; [1],825 nM
same,potency estimated from few doses,"PAK6; compound concentrations:100 nM and 1000 nM (sheet 'Lestaurtinib' of Supplementary Table 1),run:Lestaurtinib_03260_R1,Plate:MR033",744 nM
same,potency estimated from few doses,PAK6; [2],805 nM
same,potency estimated from few doses,RET; [3],240 nM
same,potency estimated from few doses,RET; [4],273 nM
same,potency estimated from few doses,"RET; compound concentrations:100 nM and 1000 nM (sheet 'Lestaurtinib' of Supplementary Table 1),run:Lestaurtinib_02367_R1,Plate:MR003",274 nM
same,potency estimated from few doses,"RET; compound concentrations:100 nM and 1000 nM (sheet 'Lestaurtinib' of Supplementary Table 1),run:Lestaurtinib_02367_R2,Plate:MR003",260 nM
same,potency estimated from few doses,RET; [5],265 nM
same,potency estimated from few doses,"RET; compound concentrations:100 nM and 1000 nM (sheet 'Lestaurtinib' of Supplementary Table 1),run:Lestaurtinib_02381_R2,Plate:MR004",218 nM
same,potency estimated from few doses,RET; [6],113 nM
same,potency estimated from few doses,"RET; compound concentrations:100 nM and 1000 nM (sheet 'Lestaurtinib' of Supplementary Table 1),run:Lestaurtinib_02422_R1,Plate:MR006",162 nM
same,potency estimated from few doses,RET; [7],269 nM
same,potency estimated from few doses,RET; [8],142 nM

# Reference: PMC11062922 (Nature Chemical Biology, 2023)
